Source: PubChem (NMMLSC)
Hits are enriched below; roughly 0.93% of the tested compounds scored in any of these assays.
RPL19A TOR yeast = RPL19A-GFP expression modulators in yeast, primary screen, cell-based, S. cerevisiae, multiplex flow cytometry, MLPCN | S. cerevisiae RPL19A-GFP strain, 3 h; hits give low values | percent response vs DMSO, % at 10 µM | AID 2025, 2009 | 330,000 compounds, 0.3% hits;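 active = percent response vs DMSO below 50%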;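 also: median channel GFP fluorescence of the barcoded RPL19A-GFP strain; lower means less RPL19A-GFP as with rapamycin TOR inhibition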
LAP4 TOR yeast = modulators of LAP4-GFP expression in yeast, primary screen, S. cerevisiae, multiplex flow cytometry, MLPCN library; GFP response vs DMSO, % at 10 µM; 320,000 compounds, 0.34% hits; 3 h; median GFP as percent of DMSO wells; AID 2023, 2009;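 active = GFP response vs DMSO above a set limit, about the screen mean plus 3 SD, cut at about 150% in these data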
AGP1 TOR yeast = modulators of AGP1-GFP expression in yeast TOR pathway, primary screen, cell-based, multiplex flow cytometry, S. cerevisiae, MLPCN library; 320,000 compounds, 0.02% hits; GFP response vs DMSO, % at 10 µM; AID 2066, 2009; 3 h; GFP as percent of DMSO wells;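 active = GFP response relative to DMSO above a set limit, near screen average plus 3 SD, cut at about 150% in these data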;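 also: median GFP channel fluorescence of the gated AGP1 strain per well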
MEP2 TOR yeast = modulators of MEP2-GFP levels in yeast, primary screen, S. cerevisiae, multiplex flow cytometry, MLPCN library. S. cerevisiae MEP2-GFP strain, 3 h; 100% = DMSO control level. GFP response vs DMSO, % at 10 µM. 330,000 compounds, 0.51% hits. AID 2016, 2009;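 active = GFP response versus DMSO above a set limit, roughly screen mean plus 3 SD, cut at about 180% in these data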;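 also: median GFP fluorescence of the barcode-gated MEP2-GFP cells per well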
CIT2 TOR yeast = modulators of CIT2-GFP expression in yeast, primary screen, S. cerevisiae, GFP fusion, multiplex flow cytometry, MLPCN library. S. cerevisiae CIT2-GFP strain, 3 h; 100 means same as DMSO wells. GFP response vs DMSO, % at 10 µM. 320,000 compounds, 0.065% hits. AID 2029, 2009;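 active = GFP response relative to DMSO above a set limit, near the screen mean plus 3 SD, cut at about 150% in these data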;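 also: ratio of well median GFP fluorescence to mean of DMSO wells on the plate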
LAP4-GFP pick2 = LAP4-GFP expression modulators in yeast, confirmation, cell-based, second cherry pick, flow cytometry; AID 2621, 2010; GFP response vs DMSO, % at 10 µM; S. cerevisiae LAP4-GFP strain, 3 h; shares compounds with LAP4 TOR yeast; 590 compounds, 20% hits;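 active = GFP signal as percent of the solvent control above about 150%, meaning raised reporter expression, limit read from the data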
MEP2-GFP pick2 = modulators of MEP2-GFP levels in yeast, confirmation, S. cerevisiae, flow cytometry GFP, second cherry picks. shares compounds with LAP4 TOR yeast. S. cerevisiae MEP2-GFP strain, 3 h. GFP response vs DMSO, % at 10 µM. 590 compounds, 10% hits;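 active = GFP signal above 150% of the solvent control wells, that is a rise of more than half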;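 also: median channel GFP fluorescence of all gated yeast cells per well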
RPL19A GFP CP2 = RPL19A-GFP modulators in TOR pathway yeast, confirmation, cell-based, S. cerevisiae, flow cytometry, second cherry pick; GFP response vs DMSO, % at 10 µM; shares compounds with LAP4 TOR yeast; S. cerevisiae RPL19A-GFP strain, 3 h; hits give low values; 100% means same as DMSO wells; 590 compounds, 3% hits; AID 2623, 2010;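 active = under 65% GFP response relative to DMSO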;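 also: median GFP channel fluorescence per well over the all cells gate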
CIT2 GFP CP2 = modulators of CIT2-GFP expression in yeast, confirmation, flow cytometry, second cherry pick, single plex. shares compounds with LAP4 TOR yeast. S. cerevisiae CIT2-GFP strain, 3 h; DMSO control wells read 100%. GFP response vs DMSO, % at 10 µM. 590 compounds, 8% hits. AID 2624, 2010;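 active = GFP response vs DMSO above about 150%, limit read from the data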;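 also: median green fluorescence per well over all gated yeast cells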
AGP1-GFP pick2 = AGP1-GFP expression modulators, hit retest, confirmation, cell-based, flow cytometry, S. cerevisiae, cherry pick set 2; shares compounds with LAP4 TOR yeast; S. cerevisiae AGP1-GFP strain, 3 h; percent response vs DMSO, % at 10 µM; 590 tested, under 10 active;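 active = over 150 percent of DMSO response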;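 also: median GFP channel fluorescence over all cells without mother daughter split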
s288c autofluor = compound autofluorescence in yeast s288c, dose response, artefact control for yeast TOR pathway GFP screen, s288c strain; shares compounds with LAP4 TOR yeast; S. cerevisiae s288c, 520 nm autofluorescence, flow cytometry, 3 h; hits give high values; zero means same as solvent-only cells; fluorescence change (kMESF span) at 33 µM; 610 tested, under 10 active; AID 2757, 2010;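 active = fluorescence span over the dose series, or activity score, above about 33, limit read from the data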
Yeast autofl DR = autofluorescence of compounds in yeast s288c, dose response, artefact control for yeast TOR pathway GFP screen, primary hits, KU SAR, s288c parental; shares compounds with LAP4 TOR yeast; S. cerevisiae s288c parental, compound autofluorescence, flow cytometry, 3 h; fluorescence change (span) at 33 µM; 110 tested, under 10 active; AID 488829, 2010;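 active = fluorescence change span, or the activity score built from it, above 25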
TORC1 bypass gr = wild-type yeast growth inhibition sparing TORC1 bypass cells, mechanism study for yeast TOR pathway GFP screen, BY4741 wild type, TORC1 bypass strain | shares compounds with LAP4 TOR yeast | S. cerevisiae BY4741 spot growth rating, 48-72 h; hits give low values | growth rating (0-3) at 30 µM | 120 tested, under 10 active | AID 504456, 2011;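 active = growth rating at most 1 for wild type yeast while the TORC1 bypass strain still grows fully, rated 3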
A number is an active result; – = inactive; · = not tested or not shown.

SMILES | RPL19A TOR yeast | LAP4 TOR yeast | AGP1 TOR yeast | MEP2 TOR yeast | CIT2 TOR yeast | LAP4-GFP pick2 | MEP2-GFP pick2 | RPL19A GFP CP2 | CIT2 GFP CP2 | AGP1-GFP pick2 | others
CC(C)OC(=O)CSc1nc2ncc(Cl)cc2[nH]1 | – | – | – | – | – | · | · | · | · | ·
O=C1C=CC(=O)N1c1ccc(Sc2ccc([N+](=O)[O-])cc2)cc1 | – | 162.0 | – | – | – | · | · | · | · | · | s288c autofluor=–
CC(=O)c1ccc(OCCCC(=O)Nc2cccc(-c3nn[nH]n3)c2)cc1 | – | – | – | – | – | · | · | · | · | ·
COc1cccc(NC(=O)CCS(=O)(=O)c2cccs2)c1 | · | – | – | – | – | · | · | · | · | ·
O=C1N(c2ccccc2C(F)(F)F)O[C@@]1(c1ccccc1)C1CCCCC1 | – | – | – | – | – | – | – | – | – | – | s288c autofluor=–
Cc1cc(Cl)ccc1N(CC(=O)NCCSCc1ccco1)S(C)(=O)=O | – | – | – | – | – | – | – | – | – | –
C=CCN(CC=C)C(=O)CN1C(=O)NC(c2ccccc2)(c2ccccc2)C1=O | – | – | – | – | – | · | · | · | · | ·
CC1CC1C(=O)Nc1nc(-c2cccs2)c(-c2cccs2)s1 (stereo not given) | – | – | – | – | – | · | · | · | · | ·
O=C(Nc1ccccc1O)N1c2ccccc2Sc2ccccc21 | – | – | – | – | – | · | · | · | · | ·
CC1=C(C)/C(=N\OS(=O)(=O)c2ccc(C)cc2)C=CC1=O | – | 244 | – | – | – | 160 | – | – | 153 | – | s288c autofluor=–
C/C(=N\NC(=O)Cn1ccc(C(F)(F)F)n1)c1ccco1 | – | – | – | – | – | · | · | · | · | ·
Cc1ccc(C)c(N2CCN(c3ccc4cc(S(=O)(=O)N5CCCCC5)ccc4n3)CC2)c1 | – | – | – | – | – | · | · | · | · | ·
CC(=O)CSc1ncnc2c1cnn2-c1ccccc1 | – | – | – | 183 | 203 | · | · | · | · | · | s288c autofluor=–
CCC(Oc1ccccc1)C(=O)Nc1ccc(C)c(S(=O)(=O)N2CCOCC2)c1 (stereo not given) | – | – | – | – | – | · | · | · | · | ·
O=C1C2CC=CCC2C(=O)N1Nc1ccccc1 (stereo not given) | – | – | – | – | – | · | · | · | · | ·
Cc1ccc2nc(/C(C#N)=C/c3ccc(O)c(O)c3)[nH]c2c1 | – | – | – | 189 | 150 | · | · | · | · | · | s288c autofluor=–
FC(F)Oc1ccc(NC(=S)NNc2ccnc3cc(Cl)ccc23)cc1 | – | – | – | – | – | · | · | · | · | ·
COc1ccccc1OCCCc1c(C)n[nH]c1C | – | 190 | – | – | – | · | · | · | · | · | s288c autofluor=–
CCCCN(CCCNC(=O)c1ccc(CS(=O)(=O)c2ccc(OC)cc2)o1)Cc1ccccc1 | – | – | – | – | – | – | – | – | – | –
COc1cccc2sc(Nc3nc(-c4ccccn4)cs3)nc12 | – | 169 | – | – | – | · | · | · | · | · | s288c autofluor=–
O=C(Nc1ccc(Nc2ccccc2)cc1)C(Cl)Cl | – | – | – | – | – | · | · | · | · | ·
CC1CCCCN1C(=O)C(=O)c1cn(CC(=O)N2CCCC2)c2ccccc12 (stereo not given) | – | – | – | – | – | · | · | · | · | ·
Cc1ccc(CN2C(=O)CCC2C(=O)NCCN(CC(C)C)CC(C)C)cc1 (stereo not given) | – | – | – | – | – | · | · | · | · | ·
Cc1ccc(/C(N)=N/OC(=O)c2ccc(F)cc2)cc1 | – | – | – | – | 170 | · | · | · | · | · | s288c autofluor=–
O=C(CN1C(=O)C2CC=CCC2C1=O)Nc1ccc(OC(F)(F)F)cc1 (stereo not given) | – | – | – | – | – | · | · | · | · | ·
SMILES | RPL19A TOR yeast | LAP4 TOR yeast | AGP1 TOR yeast | MEP2 TOR yeast | CIT2 TOR yeast | LAP4-GFP pick2 | MEP2-GFP pick2 | RPL19A GFP CP2 | CIT2 GFP CP2 | AGP1-GFP pick2 | others
CCOc1ccc(C(Nc2cccnc2)c2cc(Cl)c3cccnc3c2O)cc1 (stereo not given) | – | 224 | – | – | – | · | · | · | · | · | s288c autofluor=–
CC(=O)Oc1ccc(N2C(=O)C3C4C=CC(CO)(O4)C3C2=O)cc1 (stereo not given) | · | – | – | – | – | · | · | · | · | · | s288c autofluor=–
CCc1ccc(NC(=O)Nc2cccc(OC)c2)cc1 | – | – | – | – | – | · | · | · | · | ·
COc1cc(Oc2ccccc2)nc(N)n1 | – | – | – | – | – | · | · | · | · | ·
O=C(C#Cc1ccccc1)c1cccc([N+](=O)[O-])c1 | – | 202 | – | – | – | · | · | · | · | · | s288c autofluor=–
Cc1cc(O)c(C(C)C)cc1N=Nc1ccccc1C(=O)O | – | – | – | – | – | · | · | · | · | ·
CC1=NOC(=O)/C1=C\c1ccc(-c2cc(Cl)ccc2Cl)o1 | – | 167 | – | – | – | · | · | · | · | · | s288c autofluor=–
Cc1ccc(C(c2cc(Cl)c3cccnc3c2O)N2CCN(C)CC2)cc1 (stereo not given) | – | 226.6 | – | – | – | · | · | · | · | · | s288c autofluor=–;Yeast autofl DR=–;TORC1 bypass gr=–
Cc1ccc(/C=[N+](/C)[O-])cc1 | – | – | – | – | – | · | · | · | · | ·
CCCN1CCN(C(=O)c2cn(CC(C)C)c(=O)c3cc(OC)c(OC)cc23)CC1 | – | – | – | – | – | · | · | · | · | ·
Cc1ccc2c(c1)c1c3n2CCCNC3CCC1 (stereo not given) | – | – | – | – | – | · | · | · | · | ·
Cc1nc(Nc2nc3c(c(=O)[nH]2)CCC3)nc2ccccc12 | – | – | – | – | – | – | – | – | – | –
